# Test results taken from PubChem BioAssay (Tox21).
# “And” between values parts separate entries of the source, which are not always exact repeats. Equal values may be shown once. Inconclusive results are not listed. Where a call stands in place of a potency, no number is given. Some structures have more than one record in an assay (separate samples or runs), and their calls can disagree. The source made the active and inactive calls. Unless noted, calls come from the whole dose curve; as a rule, active = well fitted curve in the direction sought with a large enough effect in the repeat runs; inconclusive = weak or mixed curves; inactive = no such curve, though single readings can be large; an effect the other way counts as inactive or inconclusive.
# Assays:
# [1] = qHTS assay to identify small molecule antagonists of the estrogen receptor alpha (ER-alpha) signaling pathway using the BG1 cell line in the presence of 0.1 nM 17-beta-estradiol - cell viability counter screen (AID 1259241); settings: VM7Luc4E2 (BG1) viability, CellTiter-Fluor protease, 22 h, 0.1 nM estradiol agonist added; series mostly up to 92.4 µM; note: nearly all actives have a fitted effect of over 40% in size; note: potency is the fitted concentration of half-maximal effect
# Method in brief: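 Measures cytotoxicity alongside the ER-alpha antagonist readout: VM7Luc4E2 cells, charcoal-stripped serum, 0.1 nM 17beta-estradiol final, 22 hr compound incubation at 37C, CellTiter-Fluor fluorescence.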
# [2] = qHTS assay to identify small molecule antagonists of the androgen receptor (AR) signaling pathway using the MDA cell line in the presence of 0.5 nM R1881 - cell viability counter screen (AID 1259242); settings: MDA-kb2 viability, CellTiter-Fluor protease fluorescence, 16 h; series mostly up to 92.4 µM; note: nearly all actives have a fitted effect of over 45% in size; note: potency is the fitted concentration of half-maximal effect
# Method in brief: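 Cells seeded at 3,000/well and allowed 5 hr at 37C, 0% CO2 before compound transfer and R1881 (0.5 nM final) addition; 16 hr later, live-cell protease fluorescence indicated cytotoxicity.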
# [3] = target: Estrogen receptor (Homo sapiens) (UniProt P03372); assay: qHTS assay to identify small molecule antagonists of the estrogen receptor alpha (ER-alpha) signaling pathway using the BG1 cell line in the presence of 0.1 nM 17-beta-estradiol (AID 1259244); settings: VM7Luc4E2 (BG1) ERE-luciferase, antagonist mode, 0.1 nM E2, 22 h; series mostly up to 92.4 µM; note: nearly all actives have a fitted effect of over 50% in size; note: potency is the fitted concentration of half-maximal effect
# Chain of Estrogen receptor (Homo sapiens) (P03372 whole entry, looked up): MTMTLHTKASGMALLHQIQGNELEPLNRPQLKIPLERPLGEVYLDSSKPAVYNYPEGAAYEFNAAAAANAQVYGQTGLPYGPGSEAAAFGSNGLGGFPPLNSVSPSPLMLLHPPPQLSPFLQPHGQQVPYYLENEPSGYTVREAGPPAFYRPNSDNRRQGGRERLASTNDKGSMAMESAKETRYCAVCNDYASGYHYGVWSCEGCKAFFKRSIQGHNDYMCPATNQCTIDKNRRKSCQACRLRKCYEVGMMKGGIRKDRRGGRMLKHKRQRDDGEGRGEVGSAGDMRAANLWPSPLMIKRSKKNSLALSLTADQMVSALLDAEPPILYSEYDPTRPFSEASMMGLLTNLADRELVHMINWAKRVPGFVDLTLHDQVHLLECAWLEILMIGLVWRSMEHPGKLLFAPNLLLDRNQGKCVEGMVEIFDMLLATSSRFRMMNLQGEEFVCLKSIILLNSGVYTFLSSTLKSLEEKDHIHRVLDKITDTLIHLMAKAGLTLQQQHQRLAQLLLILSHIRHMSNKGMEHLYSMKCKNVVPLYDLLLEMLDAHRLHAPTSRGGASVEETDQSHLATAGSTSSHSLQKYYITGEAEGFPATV
# Method in brief: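 Luciferase signal from VM7Luc4E2 ERE-reporter cells, co-dosed with test compound and 0.1 nM final 17beta-estradiol for 22 h, read with ONE-Glo.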
# [4] = qHTS assay to identify small molecule phospholipidosis (PLD) inducers (AID 1259344; active = well fitted curve in the direction sought with a large enough effect; an effect the other way counts as inactive or inconclusive); settings: HepG2 phospholipidosis, LipidTOX Red imaging, 24 h; series mostly up to 38.3 µM
# Method in brief: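 Accumulated phospholipid, stained red by LipidTOX during 24 h compound treatment of HepG2 cells at 37 C, is quantified from images as pit number and intensity, normalised per cell using Hoechst-stained nuclei.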
# [5] = qHTS assay to identify small molecule HDAC inhibitors (AID 1259364); settings: HCT-116 HDAC-Glo I/II luminescence, 2 h; series mostly up to 92.4 µM; note: potency is the fitted concentration of half-maximal effect;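 note: wild-type HCT-116 cells with endogenous class I/II HDAC activity; nearly all actives have a fitted effect of over 45% in size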; for activity change, negative = inhibition: top concentration of the series differs between compounds
# Method in brief: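 HCT-116 wt cells, 1,500/well, overnight attach. Compounds (DMSO) 2 h, 37 °C. HDAC-Glo I/II, 30 min RT. Luminescence.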
# [6] = qHTS assay to identify small molecule HDAC inhibitors - cell viability counter screen (AID 1259365); settings: HCT-116 viability, CellTiter-Glo ATP luminescence, 2 h; series mostly up to 92.4 µM; note: nearly all actives have a fitted effect of over 50% in size
# Method in brief: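 Following a 2hr exposure of overnight-plated wild-type HCT-116 cells to DMSO-delivered compounds, CellTiter-Glo was added and luminescence recorded after 30min at room temperature.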
# [7] = qHTS assay to identify small molecule agonists of the sonic hedgehog signaling (Shh) pathway - cell viability counter screen (AID 1259366); settings: NIH/3T3 Gli1-Luc viability, CellTiter-Fluor, 24 h; series mostly up to 92.4 µM; note: nearly all actives have a fitted effect of over 50% in size; note: potency is the fitted concentration of half-maximal effect
# Method in brief: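 After a 4hr attachment at 37C, NIH/3T3 cells bearing an integrated Gli1-driven luciferase reporter were dosed with compounds. Treatment lasted 24hr, with the final hour including CellTiter-Fluor for a fluorescence viability measurement.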
# [8] = qHTS assay to identify small molecule antagonists of the sonic hedgehog signaling (Shh) pathway - cell viability counter screen (AID 1259367); settings: NIH/3T3 Gli1-Luc viability, CellTiter-Fluor, 24 h; series mostly up to 92.4 µM; note: nearly all actives have a fitted effect of over 55% in size; note: potency is the fitted concentration of half-maximal effect
# Method in brief: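 CellTiter-Fluor signal in conditioned medium-stimulated 3T3 Gli1-Luc cells, 23 hr compound exposure, 37C.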
# [9] = qHTS assay to identify small molecule agonists of the sonic hedgehog signaling (Shh) pathway (AID 1259368; calls by dose curve;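 note: NIH/3T3-derived 3T3Gli1-Luc cells carrying a stable Gli1-driven firefly luciferase reporter; nearly all actives have a fitted effect of over 15% in size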); settings: NIH/3T3 Gli1-Luc reporter, luciferase, 24 h; series mostly up to 92.4 µM
# Method in brief: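 Following a 24 hr incubation with DMSO-dissolved compounds at 37 C, 5% CO2, Gli1-Luc NIH/3T3-derived cells received luciferase reagent for 30 min at room temperature prior to luminescence measurement.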
# [10] = target: Androgen receptor (Homo sapiens) (UniProt P10275); assay: qHTS assay to identify small molecule antagonists of the androgen receptor (AR) signaling pathway using the MDA cell line in the presence of 0.5 nM R1881 (AID 1259243); settings: MDA-kb2 MMTV-luciferase, R1881 0.5 nM, 16 h; series mostly up to 92.4 µM; note: nearly all actives have a fitted effect of over 50% in size; note: potency is the fitted concentration of half-maximal effect
# Chain of Androgen receptor (Homo sapiens) (P10275 whole entry, looked up): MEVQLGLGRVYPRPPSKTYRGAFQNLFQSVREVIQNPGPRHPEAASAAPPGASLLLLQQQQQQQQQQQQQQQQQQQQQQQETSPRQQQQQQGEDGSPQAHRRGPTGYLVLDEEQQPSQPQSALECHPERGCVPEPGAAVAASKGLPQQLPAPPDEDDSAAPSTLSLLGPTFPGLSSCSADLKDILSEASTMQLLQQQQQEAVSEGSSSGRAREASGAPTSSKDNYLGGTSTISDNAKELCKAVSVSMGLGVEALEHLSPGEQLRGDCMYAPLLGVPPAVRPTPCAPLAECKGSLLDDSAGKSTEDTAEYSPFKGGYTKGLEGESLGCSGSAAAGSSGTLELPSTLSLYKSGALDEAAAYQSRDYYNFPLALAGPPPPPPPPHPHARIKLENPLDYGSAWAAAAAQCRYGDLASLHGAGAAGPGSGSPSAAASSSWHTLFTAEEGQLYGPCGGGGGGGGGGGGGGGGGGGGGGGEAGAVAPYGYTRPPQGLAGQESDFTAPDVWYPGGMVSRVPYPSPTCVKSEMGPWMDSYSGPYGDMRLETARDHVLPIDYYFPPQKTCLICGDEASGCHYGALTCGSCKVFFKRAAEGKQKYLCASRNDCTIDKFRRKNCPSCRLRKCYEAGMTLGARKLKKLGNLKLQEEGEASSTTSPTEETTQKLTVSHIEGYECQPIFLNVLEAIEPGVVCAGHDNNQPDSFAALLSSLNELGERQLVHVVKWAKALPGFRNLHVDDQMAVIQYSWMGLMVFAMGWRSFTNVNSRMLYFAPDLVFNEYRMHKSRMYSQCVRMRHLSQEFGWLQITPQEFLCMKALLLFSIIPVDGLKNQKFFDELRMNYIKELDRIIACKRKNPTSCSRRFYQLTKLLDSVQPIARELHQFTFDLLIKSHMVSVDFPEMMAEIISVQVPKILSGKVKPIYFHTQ
# Method in brief: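 Luminescence from an AR/GR-responsive MMTV-luciferase construct in MDA-kb2 breast carcinoma cells, read 30 min after ONE-Glo, following 16 hr co-treatment with compounds and 0.5 nM R1881.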
SMILES,Potency [1],Potency [2],Potency [3],Potency [4],Potency [5],outcome [6],Potency [7],Potency [8],Potency [9],Potency [10],"viability change, negative = cytotoxic [2]","activity change, negative = inhibition [3]"
NCCN,inactive,inactive,inactive,inactive,inactive,inactive,inactive,inactive,inactive,–,–,–
C=C[C@@]1(C)CC(=O)[C@]2(O)[C@@]3(C)[C@@H](O)CCC(C)(C)[C@@H]3[C@H](O)[C@H](OC(C)=O)[C@@]2(C)O1,inactive,inactive,15.4 µM (active) and 7.5 µM (active),inactive,inactive,inactive,–,inactive,inactive,–,–,–
COc1cc([C@H]2Oc3cc([C@H]4Oc5cc(O)cc(O)c5C(=O)[C@@H]4O)ccc3O[C@@H]2CO)ccc1O,inactive,inactive,inactive,inactive,inactive,inactive,24.3 µM (active) and inactive,27.2 µM (active) and inactive,inactive,–,–,–
OC[C@H]1O[C@@H]2O[C@H]3[C@H](O)[C@@H](O)[C@@H](O[C@H]4[C@H](O)[C@@H](O)[C@@H](O[C@H]5[C@H](O)[C@@H](O)[C@@H](O[C@H]6[C@H](O)[C@@H](O)[C@@H](O[C@H]7[C@H](O)[C@@H](O)[C@@H](O[C@H]1[C@H](O)[C@H]2O)O[C@@H]7CO)O[C@@H]6CO)O[C@@H]5CO)O[C@@H]4CO)O[C@@H]3CO,inactive,inactive,inactive,inactive,inactive,inactive,inactive,inactive and 25.7 µM (active),inactive,–,–,–
CC(C)[N+](C)(CCOC(=O)C1c2ccccc2Oc2ccccc21)C(C)C,inactive,inactive,inactive,inactive,inactive,inactive,inactive,inactive,inactive,–,–,–
COc1ccc2nc(N)sc2c1,inactive,inactive,inactive,–,27.3 µM (active) and 24.3 µM (active),inactive,inactive,inactive,inactive,inactive,–,–
CC/C=C\C/C=C\C/C=C\CCCCCCCC(=O)O,inactive,inactive,inactive,inactive,inactive,inactive,inactive,inactive,inactive,–,–,–
NCCS(=O)(=O)O,inactive,inactive,inactive,inactive,inactive,inactive,inactive,22.5 µM (active) and inactive,inactive,–,–,–
CC(=O)O[C@]1(C(C)=O)CC[C@H]2[C@@H]3C=C(Cl)C4=CC(=O)CC[C@]4(C)[C@H]3CC[C@@]21C,inactive,inactive,inactive,inactive,inactive,inactive,inactive,inactive,inactive,–,–,–
FC(F)(F)C(Cl)Br (stereo unspecified),inactive,inactive,inactive,inactive,inactive,inactive,inactive,inactive,inactive,–,–,–
Cc1ccc(S(=O)(=O)NCl)cc1,inactive,inactive,inactive,inactive,inactive,inactive,inactive,inactive,inactive,–,–,–
CC(C)(C)c1cccc(C(C)(C)C)c1O,inactive,inactive,inactive,–,inactive,inactive,inactive,inactive,inactive,–,–,–
Cc1ccc(S(=O)(=O)O)cc1C,inactive,inactive,inactive,inactive,inactive,inactive,inactive,inactive,inactive,–,–,–
CC(=O)OC(C)C,inactive,inactive,inactive,–,inactive,inactive,inactive,inactive,inactive,–,–,–
CC(=O)Oc1ccc(C(c2ccc(OC(C)=O)cc2)c2ccccn2)cc1,750 nM (active),inactive,54.2 nM (active) and 944 nM (active),inactive,inactive,inactive,inactive,inactive,inactive,171 nM (active) and 1.19 µM (active),–,–
O=[Se](O)O,inactive,13.7 µM (active),–,–,inactive,inactive,inactive,inactive,inactive,–,-4.23% [at 19 µM] (inactive),-20.4% [at 19 µM] (inactive)
CCC/C=C/C=O,inactive,inactive,inactive,–,inactive,inactive,inactive,inactive,inactive,inactive,–,–
CN(C)/N=N/c1nc[nH]c1C(N)=O,inactive,inactive,inactive,inactive,inactive,inactive,inactive,inactive,inactive,–,–,–
C[C@]12C=CC(=O)C=C1CC[C@H]1[C@@H]3C[C@@H](O)[C@](O)(C(=O)CO)[C@@]3(C)C[C@H](O)[C@@]12F,inactive,inactive,inactive,inactive,inactive,inactive,inactive,inactive,inactive,–,–,–
C=C1C[C@H]2[C@@H]3C=C(C)C4=CC(=O)CC[C@]4(C)[C@H]3CC[C@]2(C)[C@@]1(OC(C)=O)C(C)=O,inactive,inactive,inactive,–,inactive,inactive,inactive,inactive,inactive,inactive,–,–
CN(Cc1cnc2nc(N)nc(N)c2n1)c1ccc(C(=O)N[C@@H](CCC(=O)O)C(=O)O)cc1,inactive,inactive,inactive,inactive,inactive,inactive,inactive,inactive,inactive,inactive,–,–
c1ccc2c(c1)[nH]c1ccccc12,inactive,inactive,inactive,–,inactive,inactive,inactive,inactive,inactive,8.49 µM (active) and 8.63 µM (active),–,–
O=C(O)c1cc(=O)[nH]c(=O)[nH]1,inactive,inactive,inactive,inactive,inactive,inactive,inactive,inactive and 16.8 µM (active),inactive,–,–,–
